FECH inh: inhibitors of human ferrochelatase. calls only at 10 µM (by protocol). 20,000 tested, 3.3% active. P22830. purified FECH, Ni-mesoporphyrin absorbance 550 nm;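 active = enzyme reaction rate more than 3 SD below the solvent-only control wells on the same plate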;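 note: lower slope than DMSO wells means FECH inhibition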
Target sequence (P22830 whole entry, looked up): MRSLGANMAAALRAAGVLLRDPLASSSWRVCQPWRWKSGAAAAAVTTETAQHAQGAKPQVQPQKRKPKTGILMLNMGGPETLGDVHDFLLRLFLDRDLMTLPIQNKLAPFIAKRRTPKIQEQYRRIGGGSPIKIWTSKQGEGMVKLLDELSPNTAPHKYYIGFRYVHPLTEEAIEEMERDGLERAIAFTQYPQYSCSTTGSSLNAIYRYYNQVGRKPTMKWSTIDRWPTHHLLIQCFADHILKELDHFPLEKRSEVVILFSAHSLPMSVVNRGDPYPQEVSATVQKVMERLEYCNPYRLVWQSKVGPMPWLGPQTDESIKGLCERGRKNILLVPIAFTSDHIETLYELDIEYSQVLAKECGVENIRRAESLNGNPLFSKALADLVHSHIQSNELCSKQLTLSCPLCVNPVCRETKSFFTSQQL
Active calls of the source: *; i = inactive; + = active, no number. Shown is part of a subset that was picked to be rich in hits.

SMILES | FECH inh
COc1ccc(Nc2nc(N(C)C)nc3c2cnn3-c2ccccc2)cc1 | +
COc1cc(-c2nccn2C2CCCCCC2)ccc1OCC(N)=O | i
O=S(=O)(NCc1nc2cccnc2n1Cc1ccccc1Cl)c1cccs1 | i
Nc1cc(N2CCCC(C(=O)c3ccc(Oc4ccccc4)cc3)C2)ncn1 (stereo not given) | i
O=C(CN1C(=O)c2ccccc2S1(=O)=O)Nc1ccc(Cl)cc1C(F)(F)F | i
Cc1ccc(C)c(OCC(=O)N2CCC(CCN3CCCC3=O)CC2)c1C | i
O=C(NCCN1CCCOC1=O)C1CCN(Cc2ccco2)CC1 | i
COc1cccc(NCc2cc(=O)n3[nH]c(NCc4ccccc4)nc3n2)c1 | i
CC(C)CC(=O)Nc1nc2n(n1)C(c1ccccc1Cl)C=C(c1ccccc1)N2 (stereo not given) | i
CCOc1ccc(C(=O)Nc2cc(C)nn2-c2ncnc3c2cnn3-c2cccc(Cl)c2)cc1 | i
CCOC(=O)c1[nH]c2ccccc2c1CN1CCN(c2ncc(F)cn2)CC1 | +
NC(=O)CN1CC=C(CCNC(=O)Cc2ccc(F)cc2)CC1 | i
CCc1c(C)nc2ncnn2c1Sc1ccc(NC(=O)c2ccc(OC)c(OC)c2)cc1 | +
CCCCOc1ccc(CNC(=O)CN2C(=O)c3cccnc3Sc3ccccc32)cc1 | +
Cc1ccc(NCc2cc(=O)n3[nH]c(-c4ccc(C(C)(C)C)cc4)nc3n2)cc1C | i
COc1ccc(CNC(=O)CSCc2nc(-c3ccccc3)no2)cc1 | i
CCCc1cc(Sc2ccc(NC(=O)c3cccc(OC)c3)cc2)n2ncnc2n1 | +
CCCNC(=O)c1nc[nH]c1C(=O)NCc1ccccc1 | i
Cc1cccc(NC(=O)CC(=O)NCCN2CCCC(O)C2)c1C (stereo not given) | i
CC(C)c1ccc(S(=O)(=O)NCCn2c(C(F)(F)F)nc3cccnc32)cc1 | i
COc1ccc(NCc2nc3nc4c(c(=O)n3[nH]2)CCC4)c(OC)c1 | i
CN(C)CC(=O)Nc1ccc(C(=O)Nc2cnc3n2CCCC3)cc1 | i
Cc1ccc(-c2c(Nc3ccccc3)oc3c2c(=O)n(C)c(=O)n3C)cc1 | i
Cc1c(CO)cccc1NC(=O)c1cccc(CN2CC=CC2)c1 | i
NS(=O)(=O)c1ccc(NS(=O)(=O)c2ccc(-c3cnc(C4CCCC4)o3)s2)cc1 | i
SMILES | FECH inh
O=C(c1ccc2oc(=O)n(Cc3ccccc3)c2c1)N1CCN(c2ccccn2)CC1 | i
COc1cccc(N2CCN(S(=O)(=O)c3cc(C(=O)N4CCCC4)cs3)CC2)c1 | i
CCn1nc(-c2ccccc2)c(-c2ccccc2)c(C(=O)Nc2ccc(S(N)(=O)=O)cc2)c1=O | +
CCCCNc1nc(Nc2ccccc2C)c2cnn(-c3ccccc3)c2n1 | i
CCCc1ccc(S(=O)(=O)N2CCN(Cc3nc4cccnc4n3-c3ccc(C)cc3)CC2)cc1 | i
CCc1c(C)nc2ncnn2c1Sc1ccc(NC(=O)Nc2ccccc2)cc1 | i
Cc1ccc(Cn2c(CNC(=O)c3ccc4c(c3)OCO4)nc3cccnc32)cc1 | i
CCCc1cc(Sc2ccc(NS(=O)(=O)c3ccc(OC)cc3)cc2)n2ncnc2n1 | i
CCc1ccc(-c2nccn2-c2ccccc2CCO)o1 | i
CCCc1c(C)nc2ncnn2c1Sc1ccc(NC(=O)c2cccc(Cl)c2)cc1 | +
CN(C)c1ccc(CNC(=O)CN2C(=O)c3cccnc3Sc3ccccc32)cc1 | +
O=C1CN(Cc2ccc(F)cc2Cl)S(=O)(=O)c2ccccc2N1Cc1ccccc1F | i
CCOC(=O)Cc1ccc(NC(=O)Nc2ccc(Sc3cc(CC)nc4nc(C)nn34)cc2)cc1 | +
CCOc1ccc(Nc2nc(NCCCOC(C)C)nc3c2cnn3-c2ccccc2)cc1 | i
CSc1nc(-c2ccccc2)c(C#N)c(N2CCN(CCO)CC2)n1 | i
CN(Cc1cccc(C(=O)Nc2ccc(F)cc2F)c1)Cc1ccno1 | i
COc1ccc(-c2noc(CSCC(=O)N3CCNC3=O)n2)cc1 | i
CCCN(Cc1ccccc1OC)Cc1cccc(F)c1O | i
Cc1nc(CC2CCN(Cc3nc(-c4cccc(F)c4F)oc3C)CC2)no1 | i
O=C(CN1c2ccc(F)cc2-c2ccccc2S1(=O)=O)Nc1ccccc1C(=O)N1CCCCC1 | i
CCc1cc(Sc2ccccc2NC(=O)Cc2cccc(OC)c2)n2nc(C)nc2n1 | i
CCOc1ccc(Cn2c(CNS(=O)(=O)c3ccc(F)cc3)nc3cccnc32)cc1 | i
CCc1ccc2c(c1)-c1ccccc1S(=O)(=O)N2CC(=O)NCCCn1ccnc1 | +
CCC(=O)Nc1ccc(S(=O)(=O)NCCn2c(-c3ccc(C)cc3)nc3cccnc32)cc1 | +
CCCc1c(C)nc2ncnn2c1Sc1ccc(NC(=O)c2ccccc2Cl)cc1 | +
SMILES | FECH inh
O=C(CCCN1C(=O)c2cccnc2Sc2ccccc21)Nc1cc(-c2cccc(Cl)c2)no1 | i
CCCCOc1ccc(CNC(=O)c2ccc(CN3C(=O)CCn4nccc43)cc2)cc1 | i
Cc1cccc(NC(=O)CC(=O)NC[C@@H]2CCCO2)c1C | i
CC(=O)Nc1ccc(S(=O)(=O)N2CCN(c3nc(C)cc(Nc4ccc(C)cc4)n3)CC2)cc1 | i
CCCc1cc(N2CCCCC2CC)n2nc(-c3cccnc3)nc2n1 (stereo not given) | i
CCCCN(Cc1cccc(OC)c1)C(=O)c1cnc(C)[nH]1 | i
Cc1cc(C)n(C)c(=O)c1C(=O)NCc1cccnc1Oc1ccccc1F | i
CCc1ccc(C2=C(C)C(=O)N(CC(=O)Nc3cc(C)ccc3OC)S2(=O)=O)cc1 | i
COc1cc(NC(=O)C2CCCN(c3ccc(-c4ccc(C)cc4)nn3)C2)cc(OC)c1 (stereo not given) | i
COc1ccc(S(=O)(=O)NCc2nc3cccnc3n2C2CCCC2)cc1 | i
CCCc1cc(=O)n2[nH]c(CNc3ccc(C)c(C)c3)nc2n1 | +
CCn1nc(C)c(NC(=O)CN(C)Cc2nnc(-c3ccccc3)o2)c1C | i
COCC(C)NC(=O)C1CCN(C(=O)CCn2c(C)cc(C)nc2=O)CC1 (stereo not given) | i
Cc1cccc(NC(=O)N2CCC(n3cnc4cccnc43)CC2)c1 | i
Cc1cccc(CN2CCCN(CC(=O)Nc3cccc(C)c3)S2(=O)=O)c1 | i
Cc1ccc(NCc2cc(=O)n3[nH]c(-c4ccccc4C)nc3n2)cc1Cl | i
CCCN(CCC)c1ncc(NS(=O)(=O)c2ccc(OCC)cc2)cc1C(=O)O | i
COc1ccc(C(=O)Nc2cccc(OCc3cc(=O)n4ccc(C)cc4n3)c2)cc1 | i
O=C1CC(=O)Nc2cc(S(=O)(=O)N3CCCCC3)ccc2N1 | i
Cc1c(O)cccc1C(=O)NCC1CCCN(Cc2ccccn2)C1 (stereo not given) | i
Cc1ccn2c(=O)cc(COc3cccc(NC(=O)C(C)C)c3)nc2c1 | +

High-throughput results (PubChem BioAssay)
